Screens: PubChem BioAssay, National Center for Advancing Translational Sciences (NCATS)
TDP1 cell noCPT = qHTS for Inhibitors of human tyrosyl-DNA phosphodiesterase 1 (TDP1): qHTS in cells in absence of CPT; DT40 Tdp1-/- hTDP1 cells, no CPT, ATP luminescence, 48 h; Potency, µM (titrated, usually from 46.2 µM), inactives show at the highest dose activity change, negative = growth inhibition, actives largely listed as inhibitors; 15% of 420,000 active; AID 686978, 2013; note: % is set by controls: 0 for no effect and ±100 for the full control effect; nearly all actives have a fitted effect of over 55% in size
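Chicken DT40 Tdp1-/- cells complemented with human TDP1, screened without camptothecin (DMSO vehicle only), 400 cells/well. Compounds pin-transferred, cells incubated at 37 °C for at least 48 hr. Growth read as ATP-dependent luminescence (CellTiter-Glo, 30 min at RT).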
ClpP mod = qHTS Assay for Activators of ClpP; ATP-dependent Clp protease proteolytic subunit (Bacillus subtilis (strain 168)), P80244; purified B. subtilis ClpP, FRET peptide cleavage, 20 min; Potency, µM (highest dose often 57.5 µM), for inactives: top-dose activity change, negative = active; 1.9% of 340,000 active; AID 651965, 2013; active = well fitted falling curve with a large enough effect; inconclusive = small, poorly fitted or top-dose-only effect; inactive = no such curve, though single readings can be large or run the other way; note: the source files actives as falling curves though it sought activators and does not explain the sign; nearly all actives have a fitted effect of over 65% in size
Target sequence (P80244 whole entry, looked up): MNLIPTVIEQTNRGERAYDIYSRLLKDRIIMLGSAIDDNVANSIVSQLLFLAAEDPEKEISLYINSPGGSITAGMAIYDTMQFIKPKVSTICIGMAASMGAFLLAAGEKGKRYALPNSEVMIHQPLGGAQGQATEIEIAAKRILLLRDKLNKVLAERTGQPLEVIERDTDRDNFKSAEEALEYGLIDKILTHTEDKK
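Purified B. subtilis ClpP, 10 microg/mL final in Tris/HCl pH8 with KCl, BSA, glycerol and Tween-20, cleaved an Abz/nitrotyrosine-quenched decapeptide. Fluorescence (ex 320, em 430) was read at 0 and 20 min at room temperature. Delta was normalized to 5.8 microM ADEP and DMSO/no-enzyme controls.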
DT40 TDP1 CPT = qHTS for Inhibitors of human tyrosyl-DNA phosphodiesterase 1 (TDP1): qHTS in cells in presence of CPT; chicken DT40 Tdp1-/-;hTDP1 cells + 20 nM CPT, ATP luminescence, 48 h; Potency, µM (doses to about 46.2 µM), for the others: top-dose activity change, negative = growth inhibition, hits mostly inhibitors; 12% of 420,000 active; AID 686979, 2013; note: % is set by controls: 0 for no effect and ±100 for the full control effect; nearly all actives have a fitted effect of over 55% in size
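Cell growth measured by CellTiter-Glo luminescence after a minimum 48 h, 37 C compound exposure with 20 nM CPT in Tdp1-knockout DT40 cells stably expressing hTDP1, seeded 400/well; qHTS titration format.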
TDP1 block = qHTS Assay for Inhibitors of Tyrosyl-DNA Phosphodiesterase (TDP1) | Tyrosyl-DNA phosphodiesterase 1 (Homo sapiens), Q9NUW8 | recombinant TDP1, AlphaScreen DNA substrate cleavage | Potency, µM (doses to about 130 µM), inactives show at the top dose activity change, negative = inhibition, hits mostly inhibitors | 0.28% of 350,000 active | AID 485290, 2010; note: % is set by controls: 0 for no effect and ±100 for the full control effect; nearly all actives have a fitted effect of over 40% in size
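Tdp1 1 nM final; 15 min RT w/ cpd; substrate 15 nM, 5 min; beads 10 ug/ml, 10 min; AlphaScreen read. Neg ctrl: no enzyme.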
* hit, by the source's call; ? = inconclusive; / = no result shown; [ ] = remark or other dose. Only some compounds are listed: those with a hit (about 17% of all), similar ones and a draw of the others. Unless noted, calls come from the whole dose curve; as a rule, active = well fitted curve in the direction sought with a large enough effect; inconclusive = small, poorly fitted or top-dose-only effect, or another doubt; inactive = no such curve, though single readings can be large; an effect the other way counts as inactive or inconclusive. Potency is the fitted concentration of half-maximal effect.

SMILES	TDP1 cell noCPT	ClpP mod	DT40 TDP1 CPT	TDP1 block
Cc1ccc(-c2cc3nc(-c4ccccc4)cc(N)n3n2)cc1	6%	25µM*	-15%	3%
CCc1nc2ccc(C(=O)NCc3ccccc3OC)cn2c1N(CC)CCN(C)C	-9%	-3%	-3%	/
CCN1C(=O)/C(=C/C=C2/Sc3ccccc3N2CCO)SC1=S	?	/	?	7%
CC(=O)OCc1cnc(C)c2oc(=O)c(C(=O)Nc3ccc(C)cc3Cl)cc12	-5%	-4%	-14%	1%
CC1(C)CCC[C@]2(C)C3CC(=O)O[C@@]3(C)CC[C@H]12 (stereo partly drawn)	?	/	0%	-3%[56.1 µM]
CN(C)CCN(Cc1ccco1)C(=O)c1cc2c(s1)-c1ccccc1OC2	16µM*	5%	16µM*	6%
COc1ccc(OC)c(NC(=O)C2(C)CCN2C(=O)C(C)(C)c2ccccc2)c1 (stereo not drawn)	?	-1%	?	/
COc1cc(C=C2C(=O)OC(C)(C)OC2=O)ccc1OCC(=O)Nc1ccccc1	-3%	-5%	4%	-1%
COc1ccccc1NC(=O)Cn1ccn(-c2cc(C)cc(C)c2)c(=O)c1=O	-10%	2%	1%	-3%
Cc1ccc(OCCn2c(-c3ccc(Cl)cc3)nc3ccccc3c2=O)c(C)c1	5%	1%	-19%	/
c1ccc(COc2ccc(OCCCNC3CCCC3)cc2)cc1	21µM*	1%	?	5%
CCc1ccc(-c2nc(CN3CCCC(C(=O)N4CCN(c5cc(Cl)ccc5C)CC4)C3)c(C)o2)cc1 (stereo not drawn)	3.3µM*	-6%	6.5µM*	8%
CCCN(C(=O)CCc1nc(-c2ccccc2F)no1)c1ccc(CC)cc1	?	2%	-99%	-8%
COc1ccccc1NC(=O)Cc1csc(NC(=S)Nc2ccccc2)n1	6.5µM*	-2%	4.6µM*	9%
CCC(=O)NNC(=O)CCC(=O)Nc1cccc(Cl)c1C	-1%	/	8%	0%
Cc1ccc(-c2csc(=Nc3cccnc3)n2CCCn2ccnc2)cc1C	12µM*	-1%	16µM*	8%
CC(=O)C[C@H]1c2cc(C(F)(F)F)ccc2S(=O)(=O)N1c1ccc(N(C)C)cc1	15µM*	1%	7.9µM*	/
CN1CCN(C(=O)/C(=C/c2ccccc2)c2ccccc2)CC1	-15%	-1%	-20%	0%
O=C(c1ccc(=O)[nH]c1)N(c1ccccc1)C(CCc1ccccc1)c1nc2ccccc2[nH]1 (stereo not drawn)	?	-1%	-27%	/
CN(C(=O)CSc1nc2[nH]ncc2c(=O)[nH]1)c1ccccc1	3%	-2%	-2%	/
COc1ccc(C(=O)C(=O)N2CCN(c3ccccc3F)CC2)cc1	?	-1%	?	/
O=S(=O)(Nc1ccccc1N1CCOCC1)c1ccc(Cl)cc1	-14%	3%	?	0%
Cc1ccc(C(=O)/C=C/c2ccccc2[N+](=O)[O-])cc1	18µM*	/	?	5%
O=C(CN(Cc1ccco1)C(=O)CCC(=O)Nc1ccccn1)NCc1ccccc1	12%	/	6%	4%
Cc1ccccc1C(=O)Nc1cccc(C(=O)OCc2cc(=O)n3nc(C4CC4)sc3n2)c1	?	0%	?	-4%
SMILES	TDP1 cell noCPT	ClpP mod	DT40 TDP1 CPT	TDP1 block
CCCSc1ncc(Cl)c(C(=O)Nc2ccc(S(=O)(=O)N3CCC(C)CC3)cc2)n1	15µM*	-9%	?	4%
COC(CNC(=O)CCc1c(C)nc2c(c(C)nn2-c2ccc(C)cc2)c1C)OC	?	4%	?	/
COc1ccc(CN(Cc2ccccc2)C(=O)c2ccc(OC)cc2O)cc1	/	/	/	-14%
O=C(Nc1cccc(Cl)c1)Nc1cnccn1	-1%	-6%	4%	-4%
Cc1ccc2nc(CC(O)(c3ccccc3)c3ccccc3)ccc2c1	21µM*	-2%	?	/
CCN(Cc1ccccc1)C(=O)c1cc(S(=O)(=O)N2CCOCC2)ccc1N1CCCC1	16µM*	-3%	?	-3%
O=C(NC1CCN(Cc2ccc(Cl)cc2Cl)CC1)c1ccccc1	18µM*	-1%	21µM*	/
CCOC(=O)c1ccc(S(=O)(=O)N2CCN(C/C=C/c3ccccc3)CC2)cc1	13µM*	1%	?	1%
CNC[C@@H]1Oc2cc(Br)ccc2S(=O)(=O)N([C@@H](C)CO)C[C@@H]1C	0%	-1%	-16%	/
CC1=C(C#N)C(C(F)(F)F)(C(F)(F)F)N=C(c2ccco2)N1	16µM*	0%	?	4%
c1ccc(-c2csc3ncnc(N4CCc5ccccc5C4)c23)cc1	16µM*	-4%	?	-1%
CNc1ccc(/C=C2\C=Cc3ccccc32)cc1Br	?	-1%	?	/
CCOCCCn1c(SCC(=O)Nc2ccccc2Cl)nc2c(oc3ccccc32)c1=O	7.3µM*	-3%	?	4%
COC(=O)c1cccc(Oc2cccc(Cl)n2)c1	-13%	-1%	5%	1%
COc1ccc(CCNS(=O)(=O)c2c(C)nc3sccn3c2=O)cc1OC	15%	-3%	14%	-8%
CC(C)N(Cc1ccccc1)S(=O)(=O)c1cccs1	26µM*	1%	-27%	/
O=[N+]([O-])c1cccc(-c2noc(-c3cccs3)n2)c1	-4%	1%	16%	0%
COc1ccc(CN2CCCC(N3CCN(c4ccc(OC)cc4)CC3)C2)cc1 (stereo not drawn)	-17%	-4%	-1%	/
CNc1nc(NCCOc2ccccc2Cl)c2sccc2n1	9.2µM*	-25%	9.2µM*	/
Cc1ccc(CNc2nc3ccccc3c3nc(-c4cccc(C)c4)nn23)cc1	-24%	-1%	2%	-5%
O=C1c2ccccc2C(=O)N1CC(O)COc1ccc(Cl)cc1 (stereo not drawn)	9%	/	18%	/
Cc1cc(O)c(C(C)C)cc1N=Cc1ccc(N(C)C)cc1	5.2µM*	-1%	2.9µM*	/
Cc1cccc(CNc2nc(-c3ccc4c(c3)OCO4)nc3ccccc23)c1	23µM*	/	?	/
CO[C@H]1[C@H](NC(=O)c2ccsc2)c2ccccc2C12CCN(Cc1cccn1-c1ccccn1)CC2	-26%	/	10%[9.04 µM]	/
CCOc1ccccc1NC(=O)C(OC(=O)c1ccccc1O)c1ccccc1 (stereo not drawn)	?	140%	?	4%
SMILES	TDP1 cell noCPT	ClpP mod	DT40 TDP1 CPT	TDP1 block
CC1C(c2ccccc2)=Nn2c(=O)n(-c3ccccc3)c(=O)n21 (stereo not drawn)	23µM*	4%	?	/
CN(C)S(=O)(=O)N1CCC(Oc2ccc(C(=O)NCC(C)(C)CO)cc2)CC1	?	0%	9%	1%
Cc1ccccc1CN(C)Cc1cc(=O)oc2c(C)c(C)ccc12	?	/	?	-5%
O=C(Cc1ccc([N+](=O)[O-])cc1)N/N=C/c1ccc([N+](=O)[O-])o1	9.2µM*	-1%	10µM*	3%
CN(Cc1ccco1)c1ncnc2ccc(-c3ccc4c(c3)OCO4)cc12	16µM*	/	18µM*	4%
NS(=O)(=O)c1ccc(CCNC(=O)COC(=O)c2ccc([N+](=O)[O-])o2)cc1	-21%	/	7%	-11%
Cc1ncc2c(c1CNS(=O)(=O)N(C)C)CCN(C(=O)c1[nH]c3ccc(Cl)cc3c1C)C2	?	/	-5%[9.04 µM]	/
